Measurements from PubChem BioAssay (NCATS).
“And” between values parts separate entries of the source, which are not always exact repeats. Equal values may be shown once. Records with an inconclusive call do not appear. The source made the active and inactive calls. Calls come from the whole dose curve; as a rule, active = well fitted curve in the direction sought with a large enough effect; inconclusive = small, poorly fitted or top-dose-only effect, or another doubt; inactive = no such curve, though single readings can be large; an effect the other way counts as inactive or inconclusive.

Key:
[1] = Viability qHTS for spleen associated tyrosine kinase inhibitor (SYKi) drug resistant MV4-11 cells (AID 1963824); settings: SYKi-resistant MV4-11 viability, CellTiter-Glo, 72 h; series mostly up to 45 µM; note: nearly all actives have a fitted effect of over 35% in size
In short: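 CellTiter-Glo luminescence, read 10 min after reagent addition, reports viability after a 72 hr compound exposure. Cells are an MV4-11 line made resistant to SYK inhibition, seeded at 500 per well onto compound-containing plates.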

[2] = Quantitative highthroughput screen to assess conditional lethalithy of NOMO1 cells grown in RPMI1640 with untreated serum (RPMI+s) (AID 1963876); settings: NOMO1 AML cells in RPMI+serum, CellTiter-Glo viability, 48 h; series mostly up to 45.8 µM; note: nearly all actives have a fitted effect of over 35% in size;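 for Viability: 100% = DMSO wells and 0% = empty wells without cells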
In short: (§1)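 Each medium arm—HPLM with 10% dialyzed FBS, or RPMI1640 with 5 mM glucose and 10% untreated or dialyzed FBS—was screened against an 11-point, 3-fold compound titration for 48 h at 37 °C, with CellTiter-Glo luminescence as endpoint.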

[3] = Quantitative highthroughput screen to assess conditional lethalithy of NOMO1 cells grown in RPMI1640 with dialyzed fetal bovine serum (RPMI+ds) (AID 1963877); settings: NOMO1 in RPMI+dialyzed FBS viability, ATP luminescence, 48 h; series mostly up to 45.8 µM; note: nearly all actives have a fitted effect of over 30% in size;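 for Viability: 100% = DMSO control wells and 0% = empty wells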
In short: as §1

[4] = Quantitative highthroughput screen to assess conditional lethalithy of NOMO1 cells grown in Human Plasma-Like Medium with dialyzed fetal bovine serum (HPLM+ds) (AID 1963878); settings: NOMO1 AML cells in HPLM+ds, CellTiter-Glo viability, 48 h; series mostly up to 45.8 µM; note: nearly all actives have a fitted effect of over 35% in size;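 for Viability: 100% = DMSO wells and 0% = empty wells on each plate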
In short: as §1

[5] = Quantitative highthroughput screen to assess conditional lethalithy of P12 Ichikawa cells grown in Human Plasma-Like Medium with dialyzed fetal bovine serum (HPLM+ds) (AID 1963879); settings: ATP luminescence, 48 h; Potency: viability; series mostly up to 45.8 µM; note: nearly all actives have a fitted effect of over 35% in size
In short: as §1

[6] = Quantitative highthroughput screen to assess conditional lethalithy of P12 Ichikawa cells grown in RPMI1640 with dialyzed fetal bovine serum (RPMI+ds) (AID 1963880); settings: ATP luminescence, 48 h; Potency: P12-Ichikawa viability; series mostly up to 45.8 µM; note: nearly all actives have a fitted effect of over 35% in size;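 for Viability: 100% = DMSO wells and 0% = empty wells on each plate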
In short: as §1

[7] = Quantitative highthroughput screen to assess conditional lethalithy of P12 Ichikawa cells grown in RPMI1640 with untreated serum (RPMI+s) (AID 1963881); settings: ATP luminescence, 48 h; Potency: viability; series mostly up to 45.8 µM; note: nearly all actives have a fitted effect of over 35% in size;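 for Viability: 100% = DMSO wells and 0% = empty wells without cells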
In short: as §1

[8] = Quantitative highthroughput screen to assess conditional lethalithy of SEM cells grown in Human Plasma-Like Medium with dialyzed fetal bovine serum (HPLM+ds) (AID 1963882); settings: SEM B-ALL cells in HPLM+ds, CellTiter-Glo viability, 48 h; series mostly up to 45.8 µM; note: nearly all actives have a fitted effect of over 35% in size
In short: as §1

[9] = Quantitative highthroughput screen to assess conditional lethalithy of SEM cells grown in RPMI1640 with unreated serum (RPMI+s) (AID 1963883); settings: SEM B-ALL cells, CellTiter-Glo viability, 48 h; series mostly up to 45.8 µM; note: nearly all actives have a fitted effect of over 35% in size;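 for Viability: 100% = DMSO wells and 0% = empty wells without cells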
In short: as §1

[10] = Quantitative highthroughput screen to assess conditional lethalithy of SEM cells grown in RPMI1640 with dialyzed fetal bovine serum (RPMI+ds) (AID 1963884); settings: SEM B-ALL cells, RPMI+dialyzed FBS, CellTiter-Glo viability, 48 h; series mostly up to 45.8 µM; note: nearly all actives have a fitted effect of over 35% in size;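 for Viability: 100% = DMSO control wells and 0% = empty wells without cells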
In short: as §1

[11] = Cellular viability qHTS for adrenocortical cancer (ACC) cell line SW-13 (AID 1963989); settings: SW-13 ACC cells viability, CellTiter-Glo, 48 h; activity (max response): active compounds read low; note: nearly all actives have a fitted effect of over 65% in size;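 for activity (max response): cells grown in serum-free medium with ITS supplement; % is set by controls: 0 for no effect and ±100 for the full control effect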
In short: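 Compound titrations (up to 46 uM final, in DMSO) were applied to SW-13 cells for 48 h at 37C/5% CO2. Reading used CellTiter-Glo after 20 min at room temperature; fitted curves yielded IC50 and efficacy.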

[12] = Cellular viability qHTS for adrenocortical cancer (ACC) cell line NCI-H295R (AID 1963990); settings: CellTiter-Glo ATP luminescence, 48 h; series mostly up to 46.1 µM; note: nearly all actives have a fitted effect of over 60% in size
In short: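 Readout: CellTiter-Glo luminescence, 20 min RT. Exposure: 48 h, 37C/5% CO2. Cells: NCI-H295R, ITS-DMEM serum-free. Range: up to 46 uM. Analysis: 4PL fit, IC50 plus efficacy.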
Potency is the fitted concentration of half-maximal effect.

Cc1cc(NC(=O)Nc2ccc(N(C)C)cc2)c2cc(F)cc(F)c2n1
inactive: Potency [2] | Potency [3] | Potency [4] | Potency [5] | Potency [6] | Potency [7] | Potency [8] | Potency [9] | Potency [10] | activity (max response) [11] -2.18%
active: Potency [1] 10.2 µM

Nc1cc(C(F)(F)F)c(-c2cc(N3CCOCC3)nc(N3CCOCC3)n2)cn1
active: Potency [1] 1.46 µM and 2.09 µM | Potency [2] 1.87 µM | Potency [3] 1.87 µM | Potency [4] 1.18 µM | Potency [5] 1.32 µM | Potency [6] 1.32 µM | Potency [7] 1.66 µM | Potency [8] 935 nM | Potency [9] 1.05 µM | Potency [10] 833 nM | Potency [11] 2 µM | Potency [12] 3.16 µM

CN1CCC(=C2c3ccccc3C=Cc3ccccc32)CC1
inactive: Potency [2] | Potency [3] | Potency [4] | Potency [5] | Potency [6] | Potency [7] | Potency [8] | Potency [9]
active: Potency [1] 18.8 µM | Potency [11] 25.1 µM | Potency [12] 3.98 µM

COc1ccc2c(c1OC)C(=O)OC2[C@H]1c2c(cc3c(c2OC)OCO3)CCN1C (some centres not stated)
active: Potency [1] 23.5 µM | Potency [2] 0.296 µM | Potency [3] 0.332 µM | Potency [4] 0.148 µM | Potency [5] 0.469 µM | Potency [6] 0.59 µM | Potency [7] 0.418 µM | Potency [8] 235 nM | Potency [9] 0.118 µM | Potency [10] 187 nM | Potency [11] 22.4 µM | Potency [12] 25.1 µM

Nc1ccn([C@@H]2C(F)=C(CO)[C@@H](O)[C@H]2O)c(=O)n1
active: Potency [1] 1.03 µM | Potency [2] 5.24 µM | Potency [3] 2.95 µM | Potency [4] 2.63 µM | Potency [5] 1.66 µM | Potency [6] 6.6 µM | Potency [10] 1480 nM

Cc1ccc(C(=O)Nc2ccc(Oc3cc4cnn(C)c4cc3-c3cn[nH]c3)c(F)c2)c(=O)n1-c1ccc(F)cc1
inactive: activity (max response) [11] -20.9%
active: Potency [1] 0.0047 µM | Potency [2] 8.31 µM | Potency [3] 9.33 µM | Potency [4] 7.41 µM | Potency [5] 6.6 µM | Potency [6] 7.41 µM | Potency [7] 6.6 µM | Potency [8] 295 nM | Potency [10] 234 nM

COc1cccc(-c2cc(=O)c3ccccc3o2)c1N
inactive: Potency [2] | Potency [3] | Potency [4] | Potency [5] | Potency [6] | Potency [7] | Potency [8] | Potency [10] | activity (max response) [11] 0.813% | Potency [12]
active: Potency [1] 18.4 µM

Cc1c(NC(=O)c2ccc(C(C)(C)C)cc2)cccc1-c1cn(C)c(=O)c(Nc2ccc(C(=O)N3CCOCC3)cc2)n1
inactive: Potency [2] | Potency [3] | Potency [4] | Potency [5] | Potency [6] | Potency [7] | Potency [8] | Potency [9] | Potency [10] | activity (max response) [11] -3.65% | Potency [12]
active: Potency [1] 11.4 µM and 16.6 µM

CCC(c1ccc(O)cc1)C(CC)c1ccc(O)cc1 (configuration not stated)
inactive: Potency [2] | Potency [3] | Potency [4] | Potency [5] | Potency [6] | Potency [7]
active: Potency [1] 26.3 µM | Potency [11] 17.8 µM | Potency [12] 15.8 µM

CNC(=O)c1ccc(C)c(-n2c(C)cc(OCc3ccc(F)cc3F)c(Br)c2=O)c1
inactive: Potency [2] | Potency [3] | Potency [4] | Potency [5] | Potency [6] | Potency [7] | Potency [8] | Potency [9] | Potency [10] | Potency [12]
active: Potency [1] 8.2 µM

CC(C)Oc1ccc2c(=O)c(-c3ccccc3)coc2c1
active: Potency [1] 10.6 µM
inactive: Potency [2] | Potency [3] | Potency [4] | Potency [5] | Potency [6] | Potency [7] | Potency [8] | Potency [9] | activity (max response) [11] -5.36% and 3.78% | Potency [12]

CC(C)(Sc1ccc(CCN(CCCCC2CCCCC2)C(=O)NC2CCCCC2)cc1)C(=O)O
inactive: Potency [2] | Potency [3] | Potency [4] | Potency [5] | Potency [7] | Potency [8] | Potency [10] | activity (max response) [11] 4.08% | Potency [12]
active: Potency [1] 18.6 µM
